Rows were chosen to be rich in hits. Some 3.4% of all compounds tested hit in one or more screens of this group.
Mcl1-Noxa inh: Mcl-1/Noxa binding inhibitors, primary screen, biochemical, TR-FRET, 1536-well; TR-FRET Mcl-1/Noxa peptide binding, 2 h; 220,000 tested, 1.5% active; AID 1022, 2008; Induced myeloid leukemia cell differentiation protein Mcl-1 (Homo sapiens), Q07820; inhibition, % at 21.7 µM;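 active = compounds that cut the protein-peptide binding signal by more than 50% relative to plate controls in a single-dose test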;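 note: His-tagged Mcl-1 with rhodamine Noxa BH3 peptide and terbium anti-His antibody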
p47phox inh: p47phox/p22phox peptide binding inhibitors, primary screen, biochemical, uHTS, NADPH oxidase regulatory subunit | fluorescence polarization, 2 h | inhibition, % at 24.7 µM | 220,000 tested, 0.53% active;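 active = inhibition above about 30%, limit read from the data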
Target sequence (P14598 whole entry, looked up): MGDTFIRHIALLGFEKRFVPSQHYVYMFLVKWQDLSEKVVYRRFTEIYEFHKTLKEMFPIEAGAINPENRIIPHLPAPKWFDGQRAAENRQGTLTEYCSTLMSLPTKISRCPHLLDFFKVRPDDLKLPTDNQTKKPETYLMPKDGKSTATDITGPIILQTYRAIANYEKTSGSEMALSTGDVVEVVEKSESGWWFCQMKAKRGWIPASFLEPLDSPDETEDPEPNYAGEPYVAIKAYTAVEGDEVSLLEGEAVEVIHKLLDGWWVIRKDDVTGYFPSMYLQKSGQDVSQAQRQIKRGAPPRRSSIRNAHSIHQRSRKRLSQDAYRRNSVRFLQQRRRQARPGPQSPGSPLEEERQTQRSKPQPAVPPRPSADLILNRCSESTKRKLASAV
Mcl1 Bid PPI: Mcl-1/Bid binding inhibitors, primary screen, biochemical, TR-FRET, 1536-well; Induced myeloid leukemia cell differentiation protein Mcl-1 (Homo sapiens), Q07820; TR-FRET Mcl-1/Bid-Dy647 peptide binding; inhibition, % at 21.7 µM; 220,000 tested, 0.97% active; AID 1021, 2008;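 active = compounds that cut the binding signal by more than half at the single screening dose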;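 note: His-tagged Mcl-1 with europium anti-His antibody binding Bid BH3 peptide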
Bim-Mcl-1: inhibitors of Bim peptide binding to Mcl-1, primary screen, biochemical, bead-based flow cytometry, multiplex | Induced myeloid leukemia cell differentiation protein Mcl-1 (Homo sapiens), Q07820 | Bim peptide-Mcl-1 binding | inhibition, % at 10 µM | 190,000 tested, 0.1% active | AID 1009, 2008; in the data active = inhibition above about 40%
m-calpain inh: inhibitors of pig calpain II, primary screen, biochemical, fluorogenic peptide substrate, 1536-well; purified calpain II, 30 min; inhibition, % at 16 µM; 220,000 tested, 0.37% active; AID 1236, 2008;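 active = inhibition above about 50%, limit read from the data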
14-3-3 Bad PPI: inhibitors of 14-3-3 zeta/Bad binding, primary screen, biochemical, TR-FRET, bovine 14-3-3 zeta; AID 781, 2007; 220,000 tested, 0.71% active; 14-3-3 protein zeta/delta (Bos taurus), P63103; inhibition, % at 21.7 µM; TR-FRET 14-3-3zeta/Dy647-pBad peptide displacement, 1 h;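 active = inhibition above about 70%, limit read from the data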
Numbers stand for hits; i = inactive; nt = not tested or not shown; [ ] = remark or other dose.

SMILES | Mcl1-Noxa inh | p47phox inh | Mcl1 Bid PPI | Bim-Mcl-1 | m-calpain inh | 14-3-3 Bad PPI
CCCOc1ccc(NC(N)=O)cc1OCCC | i | 31.3 | i | i | i | i
COc1ccc(CNc2ccc([N+](=O)[O-])cc2C)cc1 | i | i | i | nt | 82.4 | i
Oc1ccccc1N=Nc1ccccc1O | i | i | i | i | 68 | i
CCN(CC)C(=O)COC(=O)c1cc(-c2ccco2)nc2ccccc12 | 90 | 46 | i | i | i | i
N/C(=N\NC(=O)c1cccs1)c1cc2cc(Cl)ccc2oc1=O | i | i | i | nt | i | i
CCOC(=O)N1CCC(Nc2ccc(N3C(=O)C4CCCCC4C3=O)cc2[N+](=O)[O-])CC1 (stereo unspecified) | i | i | i | i | 98 | i
O=C(NCc1ccccn1)C(=O)Nc1nc(C23CC4CC(CC(C4)C2)C3)cs1 | i | i | i | i | i | i
N#Cc1ccc(-c2ccccc2)nc1SCC(=O)c1cc2ccccc2oc1=O | i | i | 64 | i | i | i
Cc1cccc(C)c1OCC(=O)N(Cc1ccc(N(C)C)cc1)C1CCS(=O)(=O)C1 (stereo unspecified) | i | i | i | nt | i | i
COc1ccc(-c2cc(-c3ccc(O)cc3)nc(N)c2C#N)cc1OC | i | i | i | i | i | i
Cc1ccc(-c2cc(-c3ccc(Cl)cc3)c(C#N)c(N)n2)o1 | 72 | i | i | i | i | i
COC(=O)C1=C(C)N(C)C(=O)NC1c1cc2c(cc1[N+](=O)[O-])OCO2 (stereo unspecified) | 52.5 | i | i | i | i | i
Cc1cc(C)c(OCC(=O)Nc2ccccc2N2CCOCC2)c(C)c1 | i | 41.4 | i | i | i | i
COc1ccc(C2C(C#N)=C(N)OC3=C2C(=O)CC(C)C3)c(OC)c1OC (stereo unspecified) | i | i | 52.5 | i | i | i
COc1ccc(CCn2ccc(O)c(Cc3c(F)cccc3Cl)c2=O)cc1OC | i | i | i | i | i | i
CN(C)c1ccc(-n2cccc2)cc1 | 62.4 | i | i | nt | i | i
CCOC(=O)CCCNC(=O)CSc1nc2ccc(OCC)cc2[nH]1 | i | i | i | i | i | i
COCCN1CCn2c(nc3cc(NC(=O)Cn4nc(C)c5ccccc5c4=O)ccc32)C1 | 66.4 | i | i | nt | i | i
O=C(Nc1ccncc1)C1CCC(CNS(=O)(=O)c2cccc3nsnc23)CC1 (stereo unspecified) | i | i | i | nt | i | i
COc1ccc(Nc2nc(-c3ccc(OC)cc3)cs2)cc1 | i | i | i | i | i | i
Cc1ccc(OCc2ccc(C(=O)O)o2)c([N+](=O)[O-])c1 | i | i | i | i | i | i
COc1ccc(NS(=O)(=O)c2cccc(NC(=O)CCC(=O)c3ccc(Cl)cc3)c2)cc1 | i | i | 96.2 | i | i | i
O=C(Nc1nc2ccccc2[nH]1)C1CCCC1 | i | i | i | i | i | i
COc1ccc(C2C(C#N)=C(N)OC3=C2C(=O)CCC3)c(OC)c1OC (stereo unspecified) | i | i | i | i | i | i
COc1cc(-c2[nH]nc3c2C(c2ccco2)C(C#N)=C(N)O3)cc(OC)c1OC (stereo unspecified) | i | i | i | i | i | i
SMILES | Mcl1-Noxa inh | p47phox inh | Mcl1 Bid PPI | Bim-Mcl-1 | m-calpain inh | 14-3-3 Bad PPI
CC1(C)CC(=O)C2=C(C1)N(c1ccccc1)C(N)=C(C#N)C2c1cccnc1 (stereo unspecified) | i | i | i | i | i | i
N#Cc1c(Cl)c(Cl)c2nnc(-c3ccc(Br)cc3)n2c1Cl | i | i | i | i | i | 95.0[fluorescence artefact?]
O=C(COc1ccc(/C=N/NC(=O)c2cc3ccccc3o2)cc1Br)Nc1ccccc1 | i | 38.3 | 82.0 | i | i | 85.8[fluorescence artefact?]
C=CCn1c(SCC(=O)Nc2cc(C)on2)nnc1C1COc2ccccc2O1 (stereo unspecified) | i | i | i | i | i | i
CC(C)c1onc(C(=O)Nc2cccc(O)c2)c1[N+](=O)[O-] | i | i | i | i | i | i
CCOc1ccc(-c2csc3ncn(-c4ccc(OC)cc4)c(=O)c23)cc1 | i | i | 84.1 | i | i | i

Compound activity deposited in PubChem BioAssay by several laboratories.
